Experimental data published in PubChem BioAssay.
Unmarked numbers belong to inactive results. Activity calls are given as the source filed them. Unless noted, no stated cut-off is given here; in the data, active means inhibition above about 44%; inactive means the rest.

Biological target: Nuclear receptor subfamily 5 group A member 2 (Homo sapiens) (UniProt O00482)
Test: NR5A2 activity suppression in reporter cells – cell-based, luminescence, confirmation (AID 651613; in the data active means inhibition above about 42%;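 further: HEK293T cells co-transfected with LRH-1 and StAR promoter luciferase reporter; 0% = vehicle wells and 100% = parental cells lacking receptor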)
Conditions: cell-based LRH-1 luciferase reporter, inverse agonism; at 3.6 µM; hits give high values

Chain of Nuclear receptor subfamily 5 group A member 2 (Homo sapiens) (O00482 whole entry, looked up): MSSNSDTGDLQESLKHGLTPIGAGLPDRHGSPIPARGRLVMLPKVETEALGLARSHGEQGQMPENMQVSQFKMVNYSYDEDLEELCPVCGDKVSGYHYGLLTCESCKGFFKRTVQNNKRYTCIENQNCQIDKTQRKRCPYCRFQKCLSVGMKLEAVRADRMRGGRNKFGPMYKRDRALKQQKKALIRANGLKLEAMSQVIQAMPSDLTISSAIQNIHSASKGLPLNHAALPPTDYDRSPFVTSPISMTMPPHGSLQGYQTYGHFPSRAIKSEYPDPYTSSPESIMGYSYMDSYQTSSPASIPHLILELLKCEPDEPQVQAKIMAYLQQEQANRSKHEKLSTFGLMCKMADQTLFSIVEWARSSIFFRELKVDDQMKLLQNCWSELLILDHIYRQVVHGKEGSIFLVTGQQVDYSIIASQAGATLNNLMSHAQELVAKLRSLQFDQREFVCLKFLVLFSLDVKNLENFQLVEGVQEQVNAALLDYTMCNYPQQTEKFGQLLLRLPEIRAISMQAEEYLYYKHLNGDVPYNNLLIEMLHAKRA

| SMILES | inhibition |
| --- | --- |
| Clc1ccccc1-c1nc(N/N=C/c2cccnc2)c2ccccc2n1 | 52.3% (active) |
| Cc1ccccc1Oc1nc2c(C)cccn2c(=O)c1/C=C(\C#N)C(=O)NC1CCS(=O)(=O)C1 (stereo not given) | 52.6% (active) |
| O=C(NCc1cccnc1)c1cccn2c(=O)c3sccc3nc12 | 34.3% |
| O=C(Cn1cnc2c(nnn2-c2ccccc2)c1=O)NCCc1ccccc1 | 50.9% (active) |
| COc1cccc(-c2cc(C(=O)Nc3ccncc3)c3ccccc3n2)c1 | 35.2% |
| COc1ccc(-c2c(C)cc3oc(=O)cc(-c4ccccc4)c3c2C)cc1 | 54.8% (active) |
| O=C(CCl)Nc1ccccc1C(=O)c1ccccc1 | 48.4% (active) |
| Cc1cc(C)c(SCCc2ccncc2)c(C)c1 | 63.7% (active) |
| COc1ccc(N2CCN(C(=O)CN3C(=O)NC4(CCCCCC4)C3=O)CC2)cc1 | 46.6% (active) |
| CC1CCCC(C)N1C(=O)COC(=O)Cc1ccc(Cl)cc1 (stereo not given) | 51.2% (active) |
| CC(=O)Nc1ccc2nc(NC(=O)c3ccc([N+](=O)[O-])o3)sc2c1 | 53.5% (active) |
| CCCc1cc(=O)oc2cc(OCC(=O)NCc3ccccn3)ccc12 | 55.5% (active) |
| Cn1c(=O)n(C)c2cc(NC(=O)CSc3nnc(-c4ccccc4O)n3-c3ccccc3)ccc21 | 58.8% (active) |
| O=C(CN1C(=O)NC2(CCCC2)C1=O)NCCc1ccc(F)cc1 | 44.2% (active) |
| O=C1/C(=C\c2ccc(Cl)c(Cl)c2)CN(C(=O)CCN2CCOCC2)C/C1=C/c1ccc(Cl)c(Cl)c1 | 93.2% (active) |
| Cc1cc(OCC(=O)Nc2nccs2)c2c(C)c(C)c(=O)oc2c1 | 74.5% (active) |
| Cc1cccc(-n2ncc3c2CCCC3NC(=O)C2(C(N)=O)CC2)c1C (stereo not given) | 55% (active) |
| C/C(CC1CC(C)(C)OC1=O)=N/Nc1nc(-c2ccccc2)cs1 (stereo not given) | 47.3% (active) |
| CC(=O)N1CCc2c(sc(NC(=O)CCS(=O)(=O)c3ccccc3)c2C#N)C1 | 60.1% (active) |
| CCn1c(=O)[nH]c(=O)c2c(N)c(C(=O)c3cc(F)ccc3F)sc21 | 59.5% (active) |

| SMILES | inhibition |
| --- | --- |
| NC(=S)N/N=C/c1ccc(C(F)(F)F)cc1 | 48.1% (active) |
| O=C(Nc1ccc(N2CCN(C(=O)c3ccco3)CC2)cc1)c1ccc2c(c1)OCO2 | 48.3% (active) |
| COc1ccc(NC(=O)COC(=O)/C=C/C(=O)OCC(=O)Nc2ccc(OC)c(Cl)c2)cc1Cl | 50.8% (active) |
| Nc1ccc(C(=O)NN2C(=O)[C@H](Cl)C2c2ccc(Cl)cc2)cc1 (stereo not given in full) | 43.1% (active) |
| Cc1ccc(NC(=O)COC(=O)C(NS(=O)(=O)c2ccc(Cl)cc2)C(C)O)c(Br)c1 (stereo not given) | 55.3% (active) |
| CCOC(=O)c1cnc(-n2nc(C)cc2C)nc1NC1CCCC1 | 56.9% (active) |
| Cc1ccc(-c2csc(NC(=O)C3CCN(S(=O)(=O)c4cccs4)CC3)n2)cc1 | 58.5% (active) |
| Cc1nn(Cc2ccc(Cl)cc2)c(C)c1NC(=O)c1noc2c1CCCCC2 | 46.8% (active) |
| COc1cccc2c1C(=O)c1c(O)c3c(c(O)c1C2=O)C[C@@](O)(C(C)=O)C[C@@H]3O[C@H]1C[C@H](N)[C@H](O)[C@H](C)O1 | 104% (active) |
| CCOC(=O)C1CCN(Cc2cc(Cl)c3ccccc3c2O)CC1 | 10.1% |
| Cn1cccc1C(=O)OCC(=O)NCCCc1ccccc1 | 54% (active) |
| O=C(CSc1nnnn1C1CCCC1)Nc1ccc2c(c1)OCCO2 | 44.7% (active) |
| CCCCCCCCn1c2c(c(=N)c3ccccc31)CCC2 | 110% (active) |
| Cc1ccccc1OCC(=O)N/N=C/c1ccc([N+](=O)[O-])o1 | 57.5% (active) |
| CCOc1ccc(CCNC(=O)COC(=O)CSc2ccccc2C)cc1OCC | 49% (active) |
| Cc1ccc(Sc2ccc(NC(=O)CCl)cc2)cc1C | 52.6% (active) |
| CCCCSc1nc(SCC(=O)NCc2ccco2)c2c3c(sc2n1)COC(C)(CC)C3 (stereo not given) | 53.8% (active) |
| CC[n+]1c(/C=C/c2ccc(N(C)C)cc2)ccc2ccccc21 | 103% (active) |
| Cc1cc(OCC(=O)NC2CC2)c2c(C)c(C)c(=O)oc2c1 | 65.4% (active) |
| CC1(C(=O)NCc2ccc3c(c2)OCO3)CCN1C(=O)Cc1ccc(Cl)cc1Cl (stereo not given) | 56.5% (active) |

Biological target: Steroidogenic factor 1 (Homo sapiens) (UniProt Q13285)
Test: inverse agonism at SF1 nuclear receptor – cell-based, luminescence, high throughput, counter-screen for LRH-1 inverse agonist project (AID 651614);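 further: cells cotransfected with StAR promoter reporter and SF1 expression vector; 0% = vehicle on cells with receptor and 100% = vehicle on cells lacking receptor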
Conditions: cell-based SF1 luciferase reporter, at 3.6 µM, hits give high values

Chain of Steroidogenic factor 1 (Homo sapiens) (Q13285 whole entry, looked up): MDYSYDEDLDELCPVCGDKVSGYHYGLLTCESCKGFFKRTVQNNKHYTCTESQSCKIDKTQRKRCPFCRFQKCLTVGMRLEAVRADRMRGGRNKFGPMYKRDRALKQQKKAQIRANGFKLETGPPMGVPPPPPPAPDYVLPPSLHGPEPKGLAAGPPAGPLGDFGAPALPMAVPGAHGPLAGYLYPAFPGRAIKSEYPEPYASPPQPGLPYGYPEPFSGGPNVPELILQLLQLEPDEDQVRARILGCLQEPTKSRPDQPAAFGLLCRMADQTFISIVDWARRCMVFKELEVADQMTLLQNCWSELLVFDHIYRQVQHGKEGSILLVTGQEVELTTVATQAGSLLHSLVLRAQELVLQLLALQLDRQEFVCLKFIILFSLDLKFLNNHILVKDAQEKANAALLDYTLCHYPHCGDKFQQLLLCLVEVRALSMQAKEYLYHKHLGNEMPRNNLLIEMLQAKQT

| SMILES | inhibition |
| --- | --- |
| Clc1ccccc1-c1nc(N/N=C/c2cccnc2)c2ccccc2n1 | 53.3% (active) |
| Cc1ccccc1Oc1nc2c(C)cccn2c(=O)c1/C=C(\C#N)C(=O)NC1CCS(=O)(=O)C1 (stereo not given) | 51.3% (active) |
| O=C(NCc1cccnc1)c1cccn2c(=O)c3sccc3nc12 | 31.3% |
| O=C(Cn1cnc2c(nnn2-c2ccccc2)c1=O)NCCc1ccccc1 | 51% (active) |
| COc1cccc(-c2cc(C(=O)Nc3ccncc3)c3ccccc3n2)c1 | 39.4% |
| COc1ccc(-c2c(C)cc3oc(=O)cc(-c4ccccc4)c3c2C)cc1 | 45.4% (active) |
| O=C(CCl)Nc1ccccc1C(=O)c1ccccc1 | 50% (active) |
| Cc1cc(C)c(SCCc2ccncc2)c(C)c1 | 57.5% (active) |
| COc1ccc(N2CCN(C(=O)CN3C(=O)NC4(CCCCCC4)C3=O)CC2)cc1 | 43.3% (active) |
| CC1CCCC(C)N1C(=O)COC(=O)Cc1ccc(Cl)cc1 (stereo not given) | 41.8% |
| CC(=O)Nc1ccc2nc(NC(=O)c3ccc([N+](=O)[O-])o3)sc2c1 | 55.8% (active) |
| CCCc1cc(=O)oc2cc(OCC(=O)NCc3ccccn3)ccc12 | 59.1% (active) |
| Cn1c(=O)n(C)c2cc(NC(=O)CSc3nnc(-c4ccccc4O)n3-c3ccccc3)ccc21 | 54.8% (active) |
| O=C(CN1C(=O)NC2(CCCC2)C1=O)NCCc1ccc(F)cc1 | 40.8% |
| O=C1/C(=C\c2ccc(Cl)c(Cl)c2)CN(C(=O)CCN2CCOCC2)C/C1=C/c1ccc(Cl)c(Cl)c1 | 92.9% (active) |
| Cc1cc(OCC(=O)Nc2nccs2)c2c(C)c(C)c(=O)oc2c1 | 66.2% (active) |
| Cc1cccc(-n2ncc3c2CCCC3NC(=O)C2(C(N)=O)CC2)c1C (stereo not given) | 48.4% (active) |
| C/C(CC1CC(C)(C)OC1=O)=N/Nc1nc(-c2ccccc2)cs1 (stereo not given) | 54.3% (active) |
| CC(=O)N1CCc2c(sc(NC(=O)CCS(=O)(=O)c3ccccc3)c2C#N)C1 | 55.1% (active) |
| CCn1c(=O)[nH]c(=O)c2c(N)c(C(=O)c3cc(F)ccc3F)sc21 | 54.2% (active) |

| SMILES | inhibition |
| --- | --- |
| NC(=S)N/N=C/c1ccc(C(F)(F)F)cc1 | 44.6% (active) |
| O=C(Nc1ccc(N2CCN(C(=O)c3ccco3)CC2)cc1)c1ccc2c(c1)OCO2 | 50.7% (active) |
| COc1ccc(NC(=O)COC(=O)/C=C/C(=O)OCC(=O)Nc2ccc(OC)c(Cl)c2)cc1Cl | 53.9% (active) |
| Nc1ccc(C(=O)NN2C(=O)[C@H](Cl)C2c2ccc(Cl)cc2)cc1 (stereo not given in full) | 52.1% (active) |
| Cc1ccc(NC(=O)COC(=O)C(NS(=O)(=O)c2ccc(Cl)cc2)C(C)O)c(Br)c1 (stereo not given) | 57.6% (active) |
| CCOC(=O)c1cnc(-n2nc(C)cc2C)nc1NC1CCCC1 | 52.4% (active) |
| Cc1ccc(-c2csc(NC(=O)C3CCN(S(=O)(=O)c4cccs4)CC3)n2)cc1 | 55.4% (active) |
| Cc1nn(Cc2ccc(Cl)cc2)c(C)c1NC(=O)c1noc2c1CCCCC2 | 54.7% (active) |
| COc1cccc2c1C(=O)c1c(O)c3c(c(O)c1C2=O)C[C@@](O)(C(C)=O)C[C@@H]3O[C@H]1C[C@H](N)[C@H](O)[C@H](C)O1 | 94.4% (active) |
| CCOC(=O)C1CCN(Cc2cc(Cl)c3ccccc3c2O)CC1 | 32.9% |
| Cn1cccc1C(=O)OCC(=O)NCCCc1ccccc1 | 44.4% (active) |
| O=C(CSc1nnnn1C1CCCC1)Nc1ccc2c(c1)OCCO2 | 42.3% |
| CCCCCCCCn1c2c(c(=N)c3ccccc31)CCC2 | 92.8% (active) |
| Cc1ccccc1OCC(=O)N/N=C/c1ccc([N+](=O)[O-])o1 | 60% (active) |
| CCOc1ccc(CCNC(=O)COC(=O)CSc2ccccc2C)cc1OCC | 41% |
| Cc1ccc(Sc2ccc(NC(=O)CCl)cc2)cc1C | 56.5% (active) |
| CCCCSc1nc(SCC(=O)NCc2ccco2)c2c3c(sc2n1)COC(C)(CC)C3 (stereo not given) | 44.6% (active) |
| CC[n+]1c(/C=C/c2ccc(N(C)C)cc2)ccc2ccccc21 | 86.6% (active) |
| Cc1cc(OCC(=O)NC2CC2)c2c(C)c(C)c(=O)oc2c1 | 53.2% (active) |
| CC1(C(=O)NCc2ccc3c(c2)OCO3)CCN1C(=O)Cc1ccc(Cl)cc1Cl (stereo not given) | 47% (active) |
